# Reference: PubChem BioAssay AID2283312 (EPA ToxCast)
# Records with an inconclusive call do not appear. Active and inactive are the calls of the source. How the source made its calls: active means hit-call score of the fitted dose curve at least 0.9, where 1 is the maximum; inconclusive means response in the unintended direction; inactive means score below 0.9.
# Biological target: rat Vasoactive Intestinal Peptide Receptor (VIP), Non-selective Binding, Vipr1 (gene 24875) (UniProt P30083)
# Assay: NVS_GPCR_rVIP_NonSelective: NovaScreen (NVS) G Protein-Coupled Receptor Assay for rat Vasoactive Intestinal Peptide Receptor (VIP), Non-selective Binding
# Method: NVS_GPCR_rVIP_NonSelective is a biochemical, single-readout assay that uses extracted gene-proteins from Rat forebrain membranes in a tissue-based cell-free assay. Measurements were taken 1 hour after chemical dosing in a 96-well plate.NVS_GPCR_rVIP_NonSelective is one of one assay component(s) measured or calculated from the NVS_GPCR_rVIP_NonSelective assay. It is designed to make measurements of radioligand binding, a form of binding reporter, as detected with scintillation counting signals by Filter-based radiodetection technology.Data from the assay component NVS_GPCR_rVIP_NonSelective was analyzed into 1 assay endpoint. This assay endpoint, NVS_GPCR_rVIP_NonSelective, was analyzed in the positive analysis fitting direction relative to DMSO as the negative control and baseline of activity. Using a type of binding reporter, loss-of-signal activity can be used to understand changes in the binding as they relate to the gene Vipr1. Furthermore, this assay endpoint can be referred to as a primary readout, because the performed assay has only produced 1 assay endpoint. To generalize the intended target to other relatable targets, this assay endpoint is annotated to the gpcr intended target family, where the subfamily is secretin receptor.
# Binding assays used specific radioligands (tritiated, iodinated) with non-radioactive competitive displacement ligands in agonist or antagonist protocols (as indicated) and various reference compounds and inhibitors to titrate specific binding to receptors and transporters. Most enzyme assays (CYPs, kinases, phosphatases, proteases, HDACs) used recombinant protein and specific substrates (fluorescence mostly, some colorimetric and radioactive) and inhibitors, followed by a biochemical separation of substrate and product. All assays for the biochemical HTS were initially run in duplicate at a single concentration (10 uM for CYP450 assays and 25 uM for all others). Assay-chemical combinations meeting a pre-defined threshold (e.g., 30% inhibition and other criteria defined below) were then run in singleton concentration-response format with maximum concentration of 20 uM for CYPs and 50 uM for all others. Each assay was run with positive and negative controls, and concurrent controls on every plate. The follow-up (secondary) screen tested active chemical-pairs in concentration series, as well as a few additional assays not tested in the primary screen, some selected negative inactives, and several cases re-run in the concentration series for confirmatory purposes.
# Chain of rat Vasoactive Intestinal Peptide Receptor (VIP), Non-selective Binding, Vipr1 (gene 24875) (P30083 whole entry, looked up): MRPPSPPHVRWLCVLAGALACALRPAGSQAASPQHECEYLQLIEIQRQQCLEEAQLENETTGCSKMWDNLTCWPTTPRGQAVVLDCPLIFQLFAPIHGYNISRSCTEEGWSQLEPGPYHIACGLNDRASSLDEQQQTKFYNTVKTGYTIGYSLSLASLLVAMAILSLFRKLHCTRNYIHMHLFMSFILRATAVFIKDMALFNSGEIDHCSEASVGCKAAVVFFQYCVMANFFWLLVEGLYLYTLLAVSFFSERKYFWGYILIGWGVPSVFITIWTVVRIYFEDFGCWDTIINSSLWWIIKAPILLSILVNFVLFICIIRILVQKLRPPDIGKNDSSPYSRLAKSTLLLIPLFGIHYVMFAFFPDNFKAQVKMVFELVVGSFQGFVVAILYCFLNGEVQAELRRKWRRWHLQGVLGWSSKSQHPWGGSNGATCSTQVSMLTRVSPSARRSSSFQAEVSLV
Compound,outcome,AC50
CN(C)C(=O)C1(N2CCCCC2)CCN(CC[C@@]2(c3ccc(Cl)c(Cl)c3)CN(C(=O)c3ccccc3)CCO2)CC1,inactive,
NCc1cccc(C2CCN(C(=O)c3ccc(C#Cc4ccccc4F)o3)CC2)c1,inactive,
CC(C)(c1ccc(O)cc1)c1ccc(O)cc1,inactive,
CCOC(=O)O[C@H](C)OC(=O)c1ccc2c(c1)cc(C(=O)NC1CCN(C(C)C)CC1)n2Cc1cc(-c2ccc(Cl)s2)on1,,23.6 µM (active)
c1ccc(Nc2ccccc2)cc1,inactive,
O=C(NO)C1(NS(=O)(=O)c2ccc(Oc3ccc(F)cc3)cc2)CCOCC1,inactive,
COCC(C)OCC(C)OCC(C)O (stereo not given),inactive,
CCCCCCCCCC,inactive,
O=C(N[C@@H](c1ccccc1)[C@@H]1CCCCN1)c1cccc(C(F)(F)F)c1Cl,inactive,
CC(=O)NC1(c2cccc(F)c2)CCN(CC[C@@]2(c3ccc(Cl)c(Cl)c3)CN(c3ccccc3)C(=O)CO2)CC1,inactive,
